Assay results as given in the supplement of paper PMC11732987, “Enantioselective OTUD7B fragment discovery through chemoproteomics screening and high-throughput optimisation” (Communications Chemistry, 2025).
Values without a mark were called inactive.

Legend:
Test in all cases: log2 ratio of Biotin-Ahx-Ub-VS probe labelling (fragment/DMSO); higher = less target engagement (more negative = stronger competition), active = hit call of the paper (q ≤ 0.05, log2 ratio ≤ -1)
Details in all cases: compound concentration: 200 uM; treatment time: 3 h
USP42 = target: T1, USP42 (UniProt Q9H9J4)
T1 sequence (whole entry): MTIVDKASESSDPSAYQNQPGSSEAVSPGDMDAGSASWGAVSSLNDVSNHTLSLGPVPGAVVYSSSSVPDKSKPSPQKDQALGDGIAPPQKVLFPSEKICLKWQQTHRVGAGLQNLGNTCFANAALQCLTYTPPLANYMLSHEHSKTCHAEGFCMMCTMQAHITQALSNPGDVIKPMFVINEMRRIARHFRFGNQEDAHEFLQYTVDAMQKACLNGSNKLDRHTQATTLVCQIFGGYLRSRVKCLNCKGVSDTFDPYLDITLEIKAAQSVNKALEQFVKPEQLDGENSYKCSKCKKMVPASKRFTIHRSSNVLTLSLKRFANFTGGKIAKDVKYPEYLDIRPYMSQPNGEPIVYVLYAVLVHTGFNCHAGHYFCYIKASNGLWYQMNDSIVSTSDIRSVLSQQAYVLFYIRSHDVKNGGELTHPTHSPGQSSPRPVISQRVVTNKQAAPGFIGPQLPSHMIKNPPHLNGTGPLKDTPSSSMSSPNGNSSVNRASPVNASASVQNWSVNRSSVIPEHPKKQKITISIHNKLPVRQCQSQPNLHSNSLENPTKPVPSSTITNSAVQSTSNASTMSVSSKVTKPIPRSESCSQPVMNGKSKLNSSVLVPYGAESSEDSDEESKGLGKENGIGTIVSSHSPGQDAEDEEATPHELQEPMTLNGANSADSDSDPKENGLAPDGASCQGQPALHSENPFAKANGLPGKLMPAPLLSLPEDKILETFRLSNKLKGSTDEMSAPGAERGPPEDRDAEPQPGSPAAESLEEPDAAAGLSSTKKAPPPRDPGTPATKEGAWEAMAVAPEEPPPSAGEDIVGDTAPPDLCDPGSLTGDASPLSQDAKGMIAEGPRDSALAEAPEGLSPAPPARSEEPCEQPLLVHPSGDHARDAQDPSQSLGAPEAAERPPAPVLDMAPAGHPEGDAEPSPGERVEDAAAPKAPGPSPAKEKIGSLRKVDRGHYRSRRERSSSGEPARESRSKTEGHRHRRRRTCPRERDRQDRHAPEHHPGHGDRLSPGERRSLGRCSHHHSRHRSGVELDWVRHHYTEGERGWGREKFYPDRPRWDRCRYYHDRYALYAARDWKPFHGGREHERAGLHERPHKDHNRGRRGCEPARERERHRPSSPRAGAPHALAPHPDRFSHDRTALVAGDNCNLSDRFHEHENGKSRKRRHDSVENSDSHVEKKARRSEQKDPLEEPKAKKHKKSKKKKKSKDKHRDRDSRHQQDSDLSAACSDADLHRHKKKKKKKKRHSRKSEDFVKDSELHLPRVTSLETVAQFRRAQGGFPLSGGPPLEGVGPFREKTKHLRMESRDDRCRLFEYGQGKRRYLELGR
How it was run: (§1)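 HEK293T lysate (495 µg per sample, in Tris/CHAPS/IGEPAL buffer with protease inhibitors) was exposed in triplicate for 3 h to fragment at 200 µM or to vehicle, then to Biotin-Ahx-Ub-VS at 0.5 µM final for 1 h. Labelled DUBs were enriched on NeutrAvidin, digested with LysC and trypsin, and analysed by diaPASEF LC-MS/MS. Spectronaut label-free quantities were normalised to the global median, and values are average log2 ratios of fragment over vehicle from an unpaired t-test. Only proteins with ≥2 unique peptides were used.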

USP46 = USP46 (UniProt P62068)
How it was run: as §1

USP47 = target: T2, USP47 (UniProt Q96K76)
T2 sequence (whole entry): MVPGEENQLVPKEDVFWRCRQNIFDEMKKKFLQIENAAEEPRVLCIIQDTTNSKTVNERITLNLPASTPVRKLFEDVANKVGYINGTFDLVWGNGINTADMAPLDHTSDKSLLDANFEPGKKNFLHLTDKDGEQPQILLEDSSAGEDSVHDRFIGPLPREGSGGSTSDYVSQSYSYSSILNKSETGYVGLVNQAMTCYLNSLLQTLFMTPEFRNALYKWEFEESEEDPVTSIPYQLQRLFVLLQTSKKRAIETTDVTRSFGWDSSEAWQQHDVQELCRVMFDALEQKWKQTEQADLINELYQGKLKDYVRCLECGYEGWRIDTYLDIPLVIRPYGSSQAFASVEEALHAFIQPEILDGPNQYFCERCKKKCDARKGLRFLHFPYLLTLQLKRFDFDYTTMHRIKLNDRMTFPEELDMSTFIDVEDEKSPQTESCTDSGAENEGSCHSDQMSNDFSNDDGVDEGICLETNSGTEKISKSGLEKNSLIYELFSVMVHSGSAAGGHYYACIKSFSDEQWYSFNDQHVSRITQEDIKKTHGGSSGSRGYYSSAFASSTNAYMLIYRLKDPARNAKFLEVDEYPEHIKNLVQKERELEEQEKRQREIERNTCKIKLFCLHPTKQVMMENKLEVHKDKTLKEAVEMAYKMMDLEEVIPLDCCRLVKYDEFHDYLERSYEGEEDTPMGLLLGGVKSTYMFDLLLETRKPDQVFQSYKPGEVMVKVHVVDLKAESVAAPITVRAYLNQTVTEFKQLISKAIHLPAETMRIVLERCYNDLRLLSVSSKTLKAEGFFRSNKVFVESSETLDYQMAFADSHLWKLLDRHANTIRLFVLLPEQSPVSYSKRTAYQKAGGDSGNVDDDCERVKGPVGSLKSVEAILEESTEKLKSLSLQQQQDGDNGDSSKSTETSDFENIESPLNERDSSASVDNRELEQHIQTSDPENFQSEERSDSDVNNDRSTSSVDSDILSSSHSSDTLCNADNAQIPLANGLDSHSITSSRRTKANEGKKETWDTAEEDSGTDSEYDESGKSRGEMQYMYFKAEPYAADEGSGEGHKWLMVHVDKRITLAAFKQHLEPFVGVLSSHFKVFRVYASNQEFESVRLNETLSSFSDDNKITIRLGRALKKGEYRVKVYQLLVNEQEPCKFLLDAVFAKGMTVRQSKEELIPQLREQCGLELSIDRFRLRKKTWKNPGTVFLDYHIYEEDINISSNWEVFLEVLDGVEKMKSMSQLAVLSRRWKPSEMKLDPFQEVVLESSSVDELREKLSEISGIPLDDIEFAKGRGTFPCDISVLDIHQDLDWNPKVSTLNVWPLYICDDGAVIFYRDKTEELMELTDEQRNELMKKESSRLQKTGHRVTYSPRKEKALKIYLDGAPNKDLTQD
How it was run: as §1

USP48 = target: T3, USP48 (UniProt Q86UV5)
T3 sequence (whole entry): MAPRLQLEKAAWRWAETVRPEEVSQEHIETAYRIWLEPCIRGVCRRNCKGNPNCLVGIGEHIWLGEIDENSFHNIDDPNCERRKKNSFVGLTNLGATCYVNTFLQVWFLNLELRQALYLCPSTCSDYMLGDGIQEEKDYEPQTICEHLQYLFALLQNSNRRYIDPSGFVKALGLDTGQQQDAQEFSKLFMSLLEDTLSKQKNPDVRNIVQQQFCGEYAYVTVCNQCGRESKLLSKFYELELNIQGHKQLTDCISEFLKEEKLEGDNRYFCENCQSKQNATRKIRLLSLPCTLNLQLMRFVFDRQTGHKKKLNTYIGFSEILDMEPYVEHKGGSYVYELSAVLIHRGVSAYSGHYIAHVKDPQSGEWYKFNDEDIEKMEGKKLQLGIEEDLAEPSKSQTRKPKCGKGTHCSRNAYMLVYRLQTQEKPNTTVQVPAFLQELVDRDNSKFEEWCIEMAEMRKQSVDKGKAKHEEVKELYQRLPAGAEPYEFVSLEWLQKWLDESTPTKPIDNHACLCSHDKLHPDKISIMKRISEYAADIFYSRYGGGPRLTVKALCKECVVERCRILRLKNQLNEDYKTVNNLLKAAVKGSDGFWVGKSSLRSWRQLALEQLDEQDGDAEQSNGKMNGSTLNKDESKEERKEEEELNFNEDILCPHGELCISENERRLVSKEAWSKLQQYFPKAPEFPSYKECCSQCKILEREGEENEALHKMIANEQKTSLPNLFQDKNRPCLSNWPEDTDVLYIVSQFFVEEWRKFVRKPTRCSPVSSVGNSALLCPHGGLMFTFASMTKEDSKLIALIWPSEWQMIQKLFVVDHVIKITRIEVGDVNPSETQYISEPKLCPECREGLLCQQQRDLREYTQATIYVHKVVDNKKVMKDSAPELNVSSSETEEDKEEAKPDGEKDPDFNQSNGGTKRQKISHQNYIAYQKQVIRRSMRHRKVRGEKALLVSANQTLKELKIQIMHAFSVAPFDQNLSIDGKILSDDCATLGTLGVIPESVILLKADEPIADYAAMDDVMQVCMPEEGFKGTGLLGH
How it was run: as §1

USP5 = target: T4, USP5 (UniProt P45974)
T4 sequence (whole entry): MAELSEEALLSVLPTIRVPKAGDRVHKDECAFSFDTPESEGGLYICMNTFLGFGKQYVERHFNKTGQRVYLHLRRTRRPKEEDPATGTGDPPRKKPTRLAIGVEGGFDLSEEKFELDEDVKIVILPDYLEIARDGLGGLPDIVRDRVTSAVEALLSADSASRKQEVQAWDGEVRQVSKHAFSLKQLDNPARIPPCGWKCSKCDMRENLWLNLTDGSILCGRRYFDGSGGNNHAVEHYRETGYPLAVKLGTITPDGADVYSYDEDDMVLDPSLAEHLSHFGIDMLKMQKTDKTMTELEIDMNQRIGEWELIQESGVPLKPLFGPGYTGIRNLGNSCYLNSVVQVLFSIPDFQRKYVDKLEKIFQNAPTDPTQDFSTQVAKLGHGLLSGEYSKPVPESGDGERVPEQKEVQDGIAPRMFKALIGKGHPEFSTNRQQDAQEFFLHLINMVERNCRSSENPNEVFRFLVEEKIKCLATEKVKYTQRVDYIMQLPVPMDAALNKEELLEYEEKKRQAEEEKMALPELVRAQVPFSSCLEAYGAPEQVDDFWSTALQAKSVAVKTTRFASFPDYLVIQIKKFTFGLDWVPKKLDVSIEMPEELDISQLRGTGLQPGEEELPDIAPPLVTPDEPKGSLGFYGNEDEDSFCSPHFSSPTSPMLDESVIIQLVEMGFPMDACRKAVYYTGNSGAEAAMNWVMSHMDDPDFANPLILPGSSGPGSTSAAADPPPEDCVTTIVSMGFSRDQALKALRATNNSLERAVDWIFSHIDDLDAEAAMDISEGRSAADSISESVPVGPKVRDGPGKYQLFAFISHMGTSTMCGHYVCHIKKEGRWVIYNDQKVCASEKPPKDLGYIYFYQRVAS
How it was run: as §1

USP54 = USP54 (UniProt Q70EL1)
How it was run: as §1

USP7 = USP7 (UniProt Q93009)
How it was run: as §1

USP8 = target: T5, USP8 (UniProt P40818)
T5 sequence (whole entry): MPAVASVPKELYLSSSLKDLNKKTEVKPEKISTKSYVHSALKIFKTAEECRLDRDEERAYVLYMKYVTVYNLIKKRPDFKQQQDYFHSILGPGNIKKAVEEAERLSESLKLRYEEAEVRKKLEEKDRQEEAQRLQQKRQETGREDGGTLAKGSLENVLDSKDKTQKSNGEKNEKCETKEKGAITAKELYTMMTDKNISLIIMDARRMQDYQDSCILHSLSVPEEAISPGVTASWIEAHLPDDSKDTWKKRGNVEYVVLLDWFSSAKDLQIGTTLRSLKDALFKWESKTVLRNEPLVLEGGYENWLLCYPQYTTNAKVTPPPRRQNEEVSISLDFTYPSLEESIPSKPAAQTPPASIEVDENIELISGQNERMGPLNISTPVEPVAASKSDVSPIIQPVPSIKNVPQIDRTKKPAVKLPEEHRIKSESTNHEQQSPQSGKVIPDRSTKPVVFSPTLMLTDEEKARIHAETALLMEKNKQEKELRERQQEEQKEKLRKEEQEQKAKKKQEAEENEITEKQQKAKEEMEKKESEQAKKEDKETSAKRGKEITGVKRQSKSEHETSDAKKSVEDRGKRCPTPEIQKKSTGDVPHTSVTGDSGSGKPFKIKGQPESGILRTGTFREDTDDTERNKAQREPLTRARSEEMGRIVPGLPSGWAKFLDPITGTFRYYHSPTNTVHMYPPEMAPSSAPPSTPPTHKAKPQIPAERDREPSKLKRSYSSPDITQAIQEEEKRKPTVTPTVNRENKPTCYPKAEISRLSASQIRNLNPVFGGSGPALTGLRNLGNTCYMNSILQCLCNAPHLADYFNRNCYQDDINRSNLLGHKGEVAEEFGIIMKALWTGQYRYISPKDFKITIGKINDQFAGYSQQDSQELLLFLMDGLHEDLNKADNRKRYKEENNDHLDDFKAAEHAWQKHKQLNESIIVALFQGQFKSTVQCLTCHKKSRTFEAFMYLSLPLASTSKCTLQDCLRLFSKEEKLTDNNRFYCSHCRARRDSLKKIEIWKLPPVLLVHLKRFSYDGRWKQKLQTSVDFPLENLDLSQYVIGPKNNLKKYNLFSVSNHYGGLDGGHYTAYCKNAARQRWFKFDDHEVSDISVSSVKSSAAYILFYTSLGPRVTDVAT
How it was run: as §1

USP9X = USP9X (UniProt Q93008)
How it was run: as §1

UniProt O00487 = target: UniProt O00487
How it was run: as §1

USP54, sequence (Q70EL1 whole entry): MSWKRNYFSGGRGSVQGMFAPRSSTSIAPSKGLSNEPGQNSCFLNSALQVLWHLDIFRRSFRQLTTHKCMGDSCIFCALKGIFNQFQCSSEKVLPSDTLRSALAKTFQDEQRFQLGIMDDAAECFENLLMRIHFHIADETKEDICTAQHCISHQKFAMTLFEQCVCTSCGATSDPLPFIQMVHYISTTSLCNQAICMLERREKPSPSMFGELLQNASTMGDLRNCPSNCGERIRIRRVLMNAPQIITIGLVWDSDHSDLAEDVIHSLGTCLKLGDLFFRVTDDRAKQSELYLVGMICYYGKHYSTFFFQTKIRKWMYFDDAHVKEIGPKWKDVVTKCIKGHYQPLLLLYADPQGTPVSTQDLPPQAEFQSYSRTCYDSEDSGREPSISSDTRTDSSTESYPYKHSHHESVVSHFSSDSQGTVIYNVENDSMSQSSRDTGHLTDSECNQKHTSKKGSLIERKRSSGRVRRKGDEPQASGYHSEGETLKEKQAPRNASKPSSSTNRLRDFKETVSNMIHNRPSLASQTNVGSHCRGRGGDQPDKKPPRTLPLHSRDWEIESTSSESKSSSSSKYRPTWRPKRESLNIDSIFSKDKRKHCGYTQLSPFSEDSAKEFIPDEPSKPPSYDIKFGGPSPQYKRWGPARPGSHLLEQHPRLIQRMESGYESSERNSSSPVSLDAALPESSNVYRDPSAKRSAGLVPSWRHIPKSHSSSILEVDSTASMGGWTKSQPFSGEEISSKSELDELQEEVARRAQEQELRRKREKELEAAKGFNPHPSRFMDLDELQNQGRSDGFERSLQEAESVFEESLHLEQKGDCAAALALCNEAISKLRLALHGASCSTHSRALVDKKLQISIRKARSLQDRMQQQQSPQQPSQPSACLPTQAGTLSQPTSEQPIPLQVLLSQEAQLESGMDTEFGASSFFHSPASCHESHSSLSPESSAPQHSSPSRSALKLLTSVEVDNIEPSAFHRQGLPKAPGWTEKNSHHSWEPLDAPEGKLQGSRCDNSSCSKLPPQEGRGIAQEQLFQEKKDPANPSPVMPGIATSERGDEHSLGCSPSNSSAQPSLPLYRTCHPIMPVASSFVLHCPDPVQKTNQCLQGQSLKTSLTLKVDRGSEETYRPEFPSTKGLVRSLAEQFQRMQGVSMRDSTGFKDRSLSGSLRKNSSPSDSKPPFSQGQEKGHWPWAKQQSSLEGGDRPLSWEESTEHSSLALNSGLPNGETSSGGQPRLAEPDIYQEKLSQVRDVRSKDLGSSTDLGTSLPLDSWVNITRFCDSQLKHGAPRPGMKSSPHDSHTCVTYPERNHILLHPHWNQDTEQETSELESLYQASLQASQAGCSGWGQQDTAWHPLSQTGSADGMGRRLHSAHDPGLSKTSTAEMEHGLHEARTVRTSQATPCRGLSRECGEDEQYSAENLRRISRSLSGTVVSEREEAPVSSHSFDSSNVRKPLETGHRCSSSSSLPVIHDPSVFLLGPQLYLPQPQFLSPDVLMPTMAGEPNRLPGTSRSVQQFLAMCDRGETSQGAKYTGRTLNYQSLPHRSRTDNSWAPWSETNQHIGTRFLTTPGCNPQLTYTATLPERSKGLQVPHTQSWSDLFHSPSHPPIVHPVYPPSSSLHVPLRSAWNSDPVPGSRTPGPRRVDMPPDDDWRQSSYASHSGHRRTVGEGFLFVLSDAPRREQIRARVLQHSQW
USP7, sequence (Q93009 whole entry, looked up): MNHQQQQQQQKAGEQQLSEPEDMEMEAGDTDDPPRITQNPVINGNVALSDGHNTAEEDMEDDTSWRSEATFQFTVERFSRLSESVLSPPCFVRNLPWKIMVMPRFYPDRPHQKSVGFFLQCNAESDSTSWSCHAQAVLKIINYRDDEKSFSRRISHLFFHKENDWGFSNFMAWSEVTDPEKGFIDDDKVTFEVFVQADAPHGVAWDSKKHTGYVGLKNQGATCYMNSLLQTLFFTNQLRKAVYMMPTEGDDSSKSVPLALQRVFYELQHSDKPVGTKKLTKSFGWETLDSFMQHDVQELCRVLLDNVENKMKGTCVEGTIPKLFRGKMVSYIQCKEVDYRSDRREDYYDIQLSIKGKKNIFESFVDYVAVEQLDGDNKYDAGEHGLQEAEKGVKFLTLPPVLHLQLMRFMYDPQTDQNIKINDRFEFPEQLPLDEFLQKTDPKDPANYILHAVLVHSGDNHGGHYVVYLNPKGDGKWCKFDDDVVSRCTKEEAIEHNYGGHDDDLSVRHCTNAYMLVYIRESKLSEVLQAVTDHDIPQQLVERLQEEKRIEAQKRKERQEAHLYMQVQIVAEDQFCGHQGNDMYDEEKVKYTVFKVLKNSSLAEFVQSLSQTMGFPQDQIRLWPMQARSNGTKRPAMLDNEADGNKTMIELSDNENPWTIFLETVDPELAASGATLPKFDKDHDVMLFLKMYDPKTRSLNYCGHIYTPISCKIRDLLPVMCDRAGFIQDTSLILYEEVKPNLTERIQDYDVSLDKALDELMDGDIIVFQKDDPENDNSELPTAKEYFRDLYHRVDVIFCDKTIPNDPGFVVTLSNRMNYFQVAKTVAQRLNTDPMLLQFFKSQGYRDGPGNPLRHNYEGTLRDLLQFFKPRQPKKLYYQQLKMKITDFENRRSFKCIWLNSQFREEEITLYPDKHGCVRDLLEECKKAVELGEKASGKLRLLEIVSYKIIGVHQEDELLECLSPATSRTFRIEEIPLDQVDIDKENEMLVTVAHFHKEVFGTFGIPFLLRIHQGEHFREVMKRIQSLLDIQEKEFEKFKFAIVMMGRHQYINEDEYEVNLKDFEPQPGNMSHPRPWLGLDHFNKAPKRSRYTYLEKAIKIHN
USP46, sequence (P62068 whole entry): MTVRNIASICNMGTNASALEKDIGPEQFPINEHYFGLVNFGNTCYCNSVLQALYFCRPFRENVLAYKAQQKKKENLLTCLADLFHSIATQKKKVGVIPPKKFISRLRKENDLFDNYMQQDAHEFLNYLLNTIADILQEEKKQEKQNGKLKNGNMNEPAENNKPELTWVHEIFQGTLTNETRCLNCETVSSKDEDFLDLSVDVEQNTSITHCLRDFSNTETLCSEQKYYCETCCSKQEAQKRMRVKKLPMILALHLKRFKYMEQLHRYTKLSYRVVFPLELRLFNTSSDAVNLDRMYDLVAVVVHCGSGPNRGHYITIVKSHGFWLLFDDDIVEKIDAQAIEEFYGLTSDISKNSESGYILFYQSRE
UniProt O00487, sequence (O00487 whole entry): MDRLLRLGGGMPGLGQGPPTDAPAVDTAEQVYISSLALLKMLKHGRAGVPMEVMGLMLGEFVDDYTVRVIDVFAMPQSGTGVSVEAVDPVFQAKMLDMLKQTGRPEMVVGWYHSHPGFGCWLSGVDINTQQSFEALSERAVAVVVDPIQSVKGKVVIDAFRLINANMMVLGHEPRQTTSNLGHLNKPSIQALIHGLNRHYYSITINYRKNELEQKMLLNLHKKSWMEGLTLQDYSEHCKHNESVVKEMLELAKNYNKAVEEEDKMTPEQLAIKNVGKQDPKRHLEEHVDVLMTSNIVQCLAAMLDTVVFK

Structure (SMILES)	log2 ratio of Biotin-Ahx-Ub-VS probe labelling (USP42)	log2 ratio of Biotin-Ahx-Ub-VS probe labelling (USP46)	log2 ratio of Biotin-Ahx-Ub-VS probe labelling (USP47)	log2 ratio of Biotin-Ahx-Ub-VS probe labelling (USP48)	log2 ratio of Biotin-Ahx-Ub-VS probe labelling (USP5)	log2 ratio of Biotin-Ahx-Ub-VS probe labelling (USP54)	log2 ratio of Biotin-Ahx-Ub-VS probe labelling (USP7)	log2 ratio of Biotin-Ahx-Ub-VS probe labelling (USP8)	log2 ratio of Biotin-Ahx-Ub-VS probe labelling (USP9X)	log2 ratio of Biotin-Ahx-Ub-VS probe labelling (UniProt O00487)
O=C(CCl)NCCc1ccc(F)cc1	0.0996	0.235	-0.0571	-0.229	0.066	0.699	-0.0342	-0.0379	-0.0191	0.113
CCN(Cc1ccc(C#N)cc1F)C(=O)CCl	-0.249	-0.114	-0.791	-1.26 (active)	0.258	0.521	-1.26 (active)	-0.229	-0.229	-0.0587
CN(C)C(=O)c1ccc(CNC(=O)CCl)cc1	-0.0843	0.181	0.119	0.0435	0.373	0.152	0.103	-0.341	0.002	-0.101
O=C(CCl)N(C1=CCCCC1)C1CC1	0.331	-0.1	-0.571	-0.64	0.124	0.551	-0.612	-0.00831	-0.0905	-0.232
